Compounds with a hit are over-represented: about 0.88% of the library has one in this group of screens.
APE1 inh: qHTS Assay for Inhibitors of the Human Apurinic/apyrimidinic Endonuclease 1 (APE1). DNA repair nuclease/redox regulator APEX1 (Homo sapiens), P27695. recombinant APE1, TAMRA/BHQ-2 abasic DNA cleavage fluorescence. Potency, µM (top dose mostly 65.8 µM), without a hit: top-dose activity change, negative = inhibition, most hits filed as inhibitors. 350,000 compounds, 0.35% hits;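 note: plate controls were vehicle for no effect and reference inhibitor for full effect; nearly all actives have a fitted effect of over 55% in size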
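Substrate: short duplex with […] THF abasic site, 5'-TAMRA and 3'-BHQ-2, 50 nM final. APE1 at 0.75 nM, preincubated 15 min RT with compound. Fluorescence increase from first to third read measured activity.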
ERG-DNA inh: qHTS for Small Molecule Inhibitors of the ERG Ets/DNA interaction. Transcriptional regulator ERG (Homo sapiens), P11308. fluorescence polarization, His-ERG Ets domain / labelled DNA. Potency, µM (titrated, usually from 76.9 µM), for inactives: at the highest dose FP activity, negative = inhibition, hits mostly inhibitors. 370,000 compounds, 0.028% hits. AID 624246, 2012; active = well fitted inhibition curve with a large enough effect in the polarisation, with a control signal flat; inconclusive = small, poorly fitted or top-dose-only effect, or effect the other way, or a change in a side signal; inactive = no such curve, though single readings can be large or run the other way; the % refers to the polarisation;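 note: polarization taken with two DNA probes labelled with fluorescein and Texas red; % of control where 0% means no effect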
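His-tagged ERG Ets domain (1 uM in the protein solution; 300mM KCl, 50mM Tris-HCl, 1mM EDTA, 1mM DTT, pH 7.5) received compound, then a probe mix of 5 nM fluorescein-DNA and 100nM Texas-615-DNA. Fluorescence polarization was read for both dyes.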
RECQ1 inh: qHTS Assay for Inhibitors of RecQ-Like Dna Helicase 1 (RECQ1); RECQ1 DNA unwinding, red fluorescence kinetic read; Potency, µM (top dose mostly 57.3 µM), inactives show at the top dose activity, negative = inhibition, usual class: inhibitors; 240,000 compounds, 0.54% hits; AID 2549, 2010;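 note: plate controls were vehicle for no effect and no enzyme for full effect; nearly all actives have a fitted effect of over 30% in size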
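RECQ1T1 50 nM; forked duplex (20 bp + 30-nt ss tails) 200 nM, ATP 2 mM final; pH 8.0, 2 mM MgCl2, 2.5 ug/ml poly(dI-dC); 15 min compound preincubation; discontinuous kinetic read over 2 h at RT.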
WRN inhibitor: qHTS for Inhibitors of WRN Helicase. WRN helicase unwinding, fluorescent forked duplex, kinetic. Potency, µM (series often up to 114 µM), for inactives: at the highest dose activity change, negative = inhibition, hits mostly inhibitors. 360,000 compounds, 0.46% hits. AID 651768, 2012; note: % is set by controls: 0 for no effect and ±100 for the full control effect; nearly all actives have a fitted effect of over 55% in size
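WRN at 20 nM final preincubated with compound 15 min at room temperature; reaction started with 100 nM fluorophore/quencher forked duplex oligonucleotide and 2 mM ATP final. Unwinding followed kinetically by red fluorescence (ex 525, em 598 nm).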
BLM inh: qHTS Assay for Inhibitors of Bloom's syndrome helicase (BLM). recombinant BLM DNA unwinding, fluorescence dequenching. AID 2528, 2010. 350,000 compounds, 0.2% hits. RecQ-like DNA helicase BLM (Homo sapiens), P54132. Potency, µM (doses to about 56.1 µM), for the others: at the top dose activity change, negative = inhibition, hits mostly inhibitors;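 note: plate controls were vehicle for no effect and no enzyme for full effect; nearly all actives have a fitted effect of over 35% in size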
GCN5L2 inh: qHTS Assay for Inhibitors of GCN5L2. Histone acetyltransferase KAT2A (Homo sapiens), Q92830. GCN5L2 HAT assay, ThioGlo1 CoA-SH fluorescence. Potency, µM (highest dose often 58.9 µM), for the others: at the top dose activity change, negative = inhibition, actives largely listed as inhibitors. 390,000 compounds, 0.21% hits. AID 504327, 2011; note: % is set by controls: 0 for no effect and ±100 for the full control effect
Target sequence (Q92830 whole entry, looked up): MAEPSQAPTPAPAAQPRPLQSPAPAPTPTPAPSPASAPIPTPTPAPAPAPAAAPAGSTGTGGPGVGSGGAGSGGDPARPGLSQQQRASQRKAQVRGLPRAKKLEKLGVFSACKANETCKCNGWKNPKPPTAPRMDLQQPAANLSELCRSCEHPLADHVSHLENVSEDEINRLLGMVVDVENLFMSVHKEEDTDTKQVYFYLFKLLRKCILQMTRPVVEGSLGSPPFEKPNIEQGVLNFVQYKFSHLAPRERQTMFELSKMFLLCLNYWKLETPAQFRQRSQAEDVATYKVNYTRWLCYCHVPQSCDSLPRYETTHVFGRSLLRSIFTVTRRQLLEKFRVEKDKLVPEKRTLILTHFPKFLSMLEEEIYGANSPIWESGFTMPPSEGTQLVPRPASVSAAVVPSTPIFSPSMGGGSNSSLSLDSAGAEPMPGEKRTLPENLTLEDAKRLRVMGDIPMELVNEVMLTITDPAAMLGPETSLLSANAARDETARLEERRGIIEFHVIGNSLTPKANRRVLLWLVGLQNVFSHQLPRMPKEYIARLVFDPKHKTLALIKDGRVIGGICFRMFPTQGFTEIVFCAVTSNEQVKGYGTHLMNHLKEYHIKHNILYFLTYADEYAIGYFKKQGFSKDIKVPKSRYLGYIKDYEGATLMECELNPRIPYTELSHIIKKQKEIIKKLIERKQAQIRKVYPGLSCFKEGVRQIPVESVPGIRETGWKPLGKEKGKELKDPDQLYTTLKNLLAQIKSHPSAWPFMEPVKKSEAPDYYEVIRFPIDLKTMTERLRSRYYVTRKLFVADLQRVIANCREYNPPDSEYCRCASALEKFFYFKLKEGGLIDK
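qHTS, 1536-well. 20nM enzyme, pH 7.5 HEPES/EDTA/Tween-20 buffer; 15 min compound preinc., RT. Start: 75uM H3(1-25), 70uM AcCoA, 50uM ThioGlo1. Read Ex340/Em540 at t=0 (autofluorescence flag) and t=20 min.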
An asterisk follows results filed as active; i = inactive; ? = inconclusive; . = no result given; [ ] = remark or other dose. Unless noted, calls come from the whole dose curve; as a rule, active = well fitted curve in the direction sought with a large enough effect; inconclusive = small, poorly fitted or top-dose-only effect, or another doubt; inactive = no such curve, though single readings can be large; an effect the other way counts as inactive or inconclusive. Potency is the fitted concentration of half-maximal effect.

SMILES	APE1 inh	ERG-DNA inh	RECQ1 inh	WRN inhibitor	BLM inh	GCN5L2 inh
COc1cc(NC(=O)C(CC(C)C)N2Cc3ccccc3C2=O)cc(OC)c1 (centres undefined)	.	0%	.	.	-7%	-7%
C=C(C)C(=O)Nc1cccc(C2=NOC3(C2)C[C@@H](C(N)=O)N(C(=O)C2(C)CC2)C3)c1 (some centres undefined)	?	-7%	10µM*	?	4%	-35%
CN(C)c1ccc(-c2ccc3ncnc(-n4ccnc4)c3c2)cc1	-7%	.	-12%	.	-9%	25µM*
CC(C)(C)C(=O)N1CCN(c2ccc3c(c2)C2CC3CCN2C(=O)OCc2ccccc2)CC1 (centres undefined)	.	.	.	1%	.	.
COc1cc(Cl)c(NC(=O)c2cc3ccccn3n2)c(OC)c1	.	1%	.	.	-5%	3%
O=C1/C(=C/c2ccncc2)SC(=S)N1Cc1ccccc1	-4%	27%	i	-14%	3%	-17%
Cc1c2cc(O)c(=O)cc-2oc2cc(O)c(O)cc12	0.79µM*	?	10µM*	-25%	14µM*	?
COc1ccccc1CNc1nc(-c2cccnc2)nc2ccccc12	16%	.	-4%	.	2%	-11%
Cc1ccc(CN2CC(C(=O)N3CCN(S(=O)(=O)c4cccc(F)c4)CC3)CC2=O)cc1 (centres undefined)	-11%	8%	.	-14%	.	1%
COc1ccc(CNC(=O)COC(=O)CC2CC3CCC2C3)cc1OC (centres undefined)	8%	-9%	11%	-19%	0%	-2%
NS(=O)(=O)c1ccc(NC(=O)COC(=O)Cc2c[nH]c3ccccc23)cc1	-13%	-5%	.	-28%	.	-2%
C[C@H](N)C(=O)N[C@@H](Cc1ccc(F)cc1)C(=O)N[C@@H](CCCN=C(N)N)C(=O)N[C@@H](CC1CCCCC1)C(=O)N[C@@H](CCCCN=C(N)N)C(=O)N[C@@H](Cc1ccc(O)cc1)C(N)=O	0%	.	-2%	.	28%	-16%
Cc1cc2oc3ccc(NCCCn4ccnc4)cc3c(=O)c2cc1C	.	18µM*	.	-28%	.	.
O=C(O)c1cc(O)c2c(c1)[C@@H]([C@H]1c3cc(C(=O)O)cc(O)c3C(=O)c3c(O[C@@H]4O[C@H](CO)[C@@H](O)[C@H](O)[C@H]4O)cccc31)c1cccc(O[C@@H]3O[C@H](CO)[C@@H](O)[C@H](O)[C@H]3O)c1C2=O	0.067µM*	-12%	.	3.2µM*	.	0.63µM*
Cc1cccc(/N=C/c2c(O)cc(C)oc2=O)n1	-4%	15%	28µM*	-14%[57.1 µM]	-3%	-4%
CCOC(=O)N1CCN(c2nc(-c3ccco3)cc(C(F)(F)F)n2)CC1	2%	-19%	-7%	-1%	-1%	4µM*
Cc1cccc(/C=C(\C(=O)O)c2ccc(S(=O)(=O)N3CCCC3)s2)c1	12µM*	-5%	.	?	.	?
COc1cc(/C=C2\C(=N)N3N=C(S(C)(=O)=O)SC3=NC2=O)ccc1OC(=O)c1cccs1	-42%	5%	.	-16%	-10%	-21%
CCOC(=O)CSc1n[nH]c(-c2ccco2)n1	1%	5%	-3%	3%	-1%	-1%
CC1=C(C(=O)O)N2C(=O)C(NC(=O)C(N)C3=CCC=CC3)C2SC1 (centres undefined)	-2%	.	12%	.	-1%	.
O=C(O)CCCCCNS(=O)(=O)c1ccc2c3c(cccc13)C(=O)N2	-36%	5%	.	?	-3%	?
COc1ccccc1CNC(=O)c1ccc(N2Cc3cccc(OC)c3Oc3ncccc32)s1	.	-1%	.	.	-17%	0%
O=C(NN=C1c2ccccc2-c2ccccc21)c1ccccc1Br	0%	8%	3%	-3%	-2%	-3%
CC(C)(C)n1ncc2c(=O)n(Cc3cccc(Oc4ccccc4)c3)cnc21	-3%	.	.	.	.	.
C=CC(=O)NC(C)(C)Cc1ccccc1	3%	-3%	0%	-10%	-1%	18µM*
SMILES	APE1 inh	ERG-DNA inh	RECQ1 inh	WRN inhibitor	BLM inh	GCN5L2 inh
Cc1ccc(S(=O)(=O)Nc2ccc(O)c3ccccc23)c(C)c1	-20%	7%	.	50µM*	-10%	-9%
C=C1CCN(C(Cc2ccccc2)C(=O)NC2CCN(Cc3ccccc3)CC2)S(=O)(=O)c2ccccc21 (centres undefined)	1%	.	i	.	-4%	.
Fc1ccc(/C=C2\CCCC3=C2Nc2ncnn2C3c2ccc(F)cc2)cc1 (centres undefined)	11%	-11%	-11%	50µM*	-5%	-12%
O=C(NCc1cccnc1)c1cc(C2CCCCN2C(=O)c2ccc(Cl)cc2)on1 (centres undefined)	.	.	.	1%	.	.
Fc1ccccc1Nc1n[nH]c(=S)s1	11%	7%	9%	-16%	0%	18µM*
O=C(COc1ccc(C(=O)NCC2CCCO2)cc1)Nc1cccc(C(F)(F)F)c1 (centres undefined)	-5%	-13%	.	-5%	.	-18%
N[C@@](C(=O)O)(c1ccc(P(=O)(O)O)cc1)C1CC1	-2%	.	i	.	-5%	-11%[0.501 µM]
CCOC(=O)c1scc(-c2ccccc2)c1S(=O)(=O)N1CCN(c2ccc(Cl)cc2)CC1	.	0%	.	.	-7%	-2%
CCCCCCCCN1C(=O)[C@H](CC(=O)N2CCN(C(=O)C3CC3)CC2)C[C@@]2(C(=O)OC)CCCCC=C12	.	.	.	-4%	.	.

Bioassay records (PubChem BioAssay)
